Data from PubChem BioAssay AID361 (National Center for Advancing Translational Sciences (NCATS), 2006).
The campaign covered roughly 51,000 compounds. About 600 (1.2%) were called active. Another 2% or so got no clear call; they are omitted. No stated cut-off is given here; in the data, active means potency below about 11 µM; inconclusive means mostly about 12 µM to 25 µM; inactive means weaker than that;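 the screen sought inhibitors and activators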. Many of the other results were omitted from the sample, so actives are more common in it than they were.

Each molecule was assayed on pyruvate kinase (Bacillus stearothermophilus) (assay: Pyruvate Kinase). Details: purified pyruvate kinase, luminescence ATP production; ribose 5-phosphate activator present at AC10.
Procedure: Pyruvate kinase (partially purified from Bacillus stearothermophilus) was assayed for its ability to generate ATP from ADP using phosphoenolpyruvate (PEP) as a substrate. ATP generation was detected in a coupled reaction by luciferase-mediated luminescence, an ATP-dependent process. Pyruvate kinase substrates, PEP and ADP, were present in the assay at Km and […]-fold below Km respectively. The enzyme was assayed at an intermediate level of activity to screen for inhibitors and activators. In addition, ribose 5 phosphate, a positive modulator of pyruvate kinase, was included in the assay at AC10 in order to identify possible potentiators.
NCGC Assay Protocol Summary:
Three uL of substrate mix (final concentration, 50 mM imidazole pH 7.2, 50 mM KCl, 7 mM MgCl2, 2 mM PEP, 0.1 mM ADP, 0.7 nM ribose 5 phosphate, 0.01% Tween 20, 0.05% BSA) was dispensed into 1536 well plates. 23 nL of compound were delivered by a pin tool and 1 uL of enzyme mix (final concentration, 10 nM pyruvate kinase, 50 mM imidazole pH 7.2, 0.05% BSA) was added. After centrifugation at 1000 rpm for less than a minute, plates were incubated at room temperature for 2 hours. Three uL of detection and kinase stop mix (PKLight, Cambrex) was added, the plates centrifuged, and luminescence read by a ViewLux (Perkin Elmer) at 5 second exposure/plate. Data were normalized to the controls for AC100 stimulation (5 uM ribose 5 phosphate) and to AC100 inhibition (110 uM luteolin).
Potency means the concentration at half of the fitted maximal effect.

SMILES	Potency
COC(=O)C(CC(=O)Nc1cc(C)ccc1C)Nc1ccccc1OC (stereo unspecified)	> 57 µM (inactive)
CCn1c(SCC(=O)Nc2nc3ccc(OC)cc3s2)nnc1-c1ccoc1C	> 57 µM (inactive)
O=C(Nc1ccc(Oc2ccccc2)cc1)c1ccco1	51.8 µM (inactive)
COc1ccccc1NC(=O)C1=C(C)NC2=C(C(=O)CCC2)C1c1ccc(C)o1 (stereo unspecified)	> 57 µM (inactive)
O=C(c1cccc2ccccc12)N1CCN(c2ccccc2F)CC1	26 µM (inactive)
CCOc1cc(-c2nc3cc(C)ccn3c2NCC2CCCO2)ccc1O (stereo unspecified)	> 57 µM (inactive)
Cc1ncc(CC(=O)n2cc(C(=O)c3cc(Cl)ccc3O)cn2)s1	> 57 µM (inactive)
O=C(Nc1ccc(Cl)cn1)c1cnn2cccnc12	8.73 µM (active)
CCCOc1ccc(CN(CCO)CCO)cc1C(=O)OC	> 57 µM (inactive)
CCOc1cc(C(=O)Nc2ncccn2)cc(OCC)c1OCC	> 57 µM (inactive)
C=CCn1c(COc2ccccc2)nnc1SCC(=O)NCC(=O)OCC	> 57 µM (inactive)
CC1CCCCN1CC(=O)NCc1ccc2c(c1)OCO2 (stereo unspecified)	> 57 µM (inactive)
CC(C(=O)N1CCOCC1)N1c2cccc3cccc(c23)S1(=O)=O (stereo unspecified)	1.8 µM (active)
Cc1cc(N2CCCC2)n2nc(C)c(-c3ccccc3)c2n1	> 57 µM (inactive)
O=C(OC1CCOC1=O)c1ccc(-c2nc3ccccc3s2)s1 (stereo unspecified)	4.84 µM (active)
c1ccc(-c2oc3ncnc(N4CCOCC4)c3c2-c2ccccc2)cc1	> 57 µM (inactive)
COc1ccc(C(=O)N(Cc2ccc(N(C)C)cc2)C2CCS(=O)(=O)C2)cc1 (stereo unspecified)	> 57 µM (inactive)
Cn1c(/C(C#N)=C2/CCCCCN2)nc2ccccc21	> 57 µM (inactive)
COc1ccc2oc(=O)c(C(=O)O)cc2c1	> 57 µM (inactive)
Cc1noc(NS(=O)(=O)c2ccc(NC(=O)C34CCC(CC3)C4)cc2)c1C	> 57 µM (inactive)
Cc1ccc2c(C(=O)CN3CCCC3)c(C)[nH]c2c1	> 11.4 µM (inactive)
C=CCN(CC=C)C(=O)CN1C(=O)c2ccccc2C1=O	> 57 µM (inactive)
CCN(CC)S(=O)(=O)c1cccc(C(=O)NCC(=O)OCC(=O)NCc2ccccc2)c1	> 57 µM (inactive)
O=C(CN1C(=O)COc2ccccc21)NCCN1CCc2ccccc2C1	> 57 µM (inactive)

SMILES	Potency
COc1ccc(OC)c(NC(=O)CN2CCN(C(=O)c3ccco3)CC2)c1	> 57 µM (inactive)
CC(C)(C)NC(=O)C(c1ccco1)N(Cc1ccc2c(c1)OCO2)C(=O)Cn1nnc2ccccc21 (stereo unspecified)	> 57 µM (inactive)
Cc1ccc2nc(NCCCNC(=O)c3cnccn3)c(C#N)cc2c1	> 57 µM (inactive)
CCCc1nnc(NC(=O)c2cc(OC)cc(OC)c2)s1	> 57 µM (inactive)
COc1ccc(CCN2C(=O)c3[nH]nc(-c4ccccc4O)c3C2c2ccc(C)cc2)cc1OC (stereo unspecified)	> 57 µM (inactive)
c1c2c(cc3sc(N4CCCCC4)nc13)OCCO2	1.52 µM (active)
CCCCc1cc(=O)oc2cc(C)cc(OCc3nn[nH]n3)c12	> 57 µM (inactive)
COC(=O)CNC(=O)c1ccc2c(c1)S(=O)(=O)c1ccccc1C2=O	> 57 µM (inactive)
CCOC(=O)C1CCN(C(=O)c2oc3ccc(S(=O)(=O)N4CCCCCC4)cc3c2C)CC1	> 57 µM (inactive)
COC(=O)Cc1nc2ccccc2[nH]1	> 57 µM (inactive)
O=C1CC(Cc2ccccc2)C(=O)N1c1ccc(Cl)cn1 (stereo unspecified)	> 57 µM (inactive)
Cc1ccccc1-n1c(SCC(=O)NCc2cccs2)nnc1-c1ccncc1	> 57 µM (inactive)
Cn1c(C(=O)NCCN2CCc3ccccc3C2)cc2c(=O)[nH]c3ccccc3c21	9.21 µM (active)
CCOC(=O)N1CCC(NC(=O)c2ccc3nc(N4CCOCC4)sc3c2)CC1	> 57 µM (inactive)
COc1ccc(CNC(=O)c2cc3c(=O)n4ccccc4nc3n(CC3CCCO3)c2=N)cc1 (stereo unspecified)	> 57 µM (inactive)
Cc1c(C(=O)CN2CCOCC2)[nH]c2ccccc12	> 57 µM (inactive)
CCOC(=O)c1sc2nc(CSCC(=O)OCc3ccc(C(=O)OC)o3)[nH]c(=O)c2c1C	> 57 µM (inactive)
COCCCNC(=O)CSc1nc2ccc(N3CCOCC3)cc2c(=O)n1CCc1ccccc1	> 57 µM (inactive)
O=C(CN1CCN(C(=O)c2cccc(F)c2)CC1)Nc1ccccc1F	> 57 µM (inactive)
O=C(CC1Nc2ccccc2NC1=O)Nc1ccccc1 (stereo unspecified)	> 11.4 µM (inactive)
Brc1cccc(-c2nnc3n2CCC3)c1	> 57 µM (inactive)
N#Cc1nc(COc2ccc(-c3ccccc3)cc2)oc1NCc1cccnc1	> 57 µM (inactive)
CCc1cc2c(=O)c(-c3ccon3)c(N)oc2cc1OC	4.26 µM (active)
O=C(Oc1ccccc1)c1ccc2nccnc2c1	> 57 µM (inactive)

SMILES	Potency
C=CCn1c(=S)[nH]c2nc3c(cc2c1=O)COC(C)(C)C3	> 25.6 µM (inactive)
O=C1Nc2c(Br)cc(Br)cc2C1(O)N1CCOCC1 (stereo unspecified)	8.12 µM (active)
N#CCCN(CCC#N)c1nnc(-c2ccccc2)s1	> 25.6 µM (inactive)
COc1ccccc1N=C1SC(C)CN1C(=O)C1CCC1 (stereo unspecified)	> 57 µM (inactive)
COc1ccc(-c2cn3ccsc3n2)cc1	4.01 µM (active)
O=C(CN1C(=O)C2C3C=CC(C3)C2C1=O)NCCc1ccccc1Cl (stereo unspecified)	> 57 µM (inactive)
O=C(Nn1cc(C(=O)N2CCN(c3ccccc3F)CC2)c2ccccc2c1=O)c1cnccn1	> 57 µM (inactive)
O=C(c1ccccc1)N1CCN(C(=O)N2CCCCC2)CC1	> 57 µM (inactive)
CC1Cn2c(nnc2-c2cccs2)S1 (stereo unspecified)	> 57 µM (inactive)
CCCn1c(C(O)c2cc(OC)ccc2OC)nc2ccccc21 (stereo unspecified)	> 57 µM (inactive)
Cn1c(=O)n(CCc2ccccc2)c(=O)c2c1nc1n2CCCN1c1ccccc1	> 57 µM (inactive)
Cc1cccc(N2CCN(C(=O)c3cc4c(=O)[nH]c5ccccc5c4n3C)CC2)c1C	> 11.4 µM (inactive)
Cc1nc(-c2ccc(NC(=O)c3cccs3)cc2)cs1	2.04 µM (active)
Cc1ccc(-c2c3c(=O)n(C)c(=O)n(C)c3cn2-c2ccccc2O)cc1	> 57 µM (inactive)
Cc1ccc(Cc2nc(-c3cccc(C)c3)no2)cc1	> 57 µM (inactive)
CCC(CC)C(=O)Nc1cc(C(=O)OC)cc(C(=O)OC)c1	> 57 µM (inactive)
COC(=O)CCSc1nccn1Cc1ccccc1	> 57 µM (inactive)
CCOC(=O)N1CCN(CC(=O)c2c(C)[nH]c3ccccc23)CC1	> 57 µM (inactive)
Cc1cc(C)n(C(=O)c2ccc(C)c(S(=O)(=O)N3CCOCC3)c2)n1	> 57 µM (inactive)
CSc1nc(O)c(Cc2ccccc2)c(=O)[nH]1	> 25.6 µM (inactive)
COc1ccc(CCNC(=O)CN2CCC(n3nnc4cc(F)ccc43)CC2)cc1OC	> 57 µM (inactive)
CCCCNc1nc2ccccc2nc1NS(=O)(=O)c1cccs1	> 57 µM (inactive)
CCn1c(CSc2nncn2-c2ccc(OC)cc2)nc2cc(S(=O)(=O)N(C)C)ccc21	> 57 µM (inactive)
